Compound activity from PubChem.
An excerpt weighted towards active compounds, which were near 7.3% of everything screened.
HCV inh – HCV inhibition | Potency, µM (highest dose often 41.8 µM), most hits filed as inhibitors | AID 651820 | Huh7.5.1 HCVcc-Cre infection, luciferase reporter, 44 h | 340,000 compounds, 3.4% hits; active means well fitted inhibition curve with a large enough effect; inconclusive means small, poorly fitted or top-dose-only effect, or another doubt; inactive means no such curve, though single readings can be large or run the other way
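Infectious HCVcc-Cre (~0.5 moi) was added to cells just after compound, with cells seeded 4 h earlier at 1,000 per well. Luciferase activity after 44 h culture reported infection; substrate was incubated 15 min at room temperature before reading.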
Vaccinia Venus – vaccinia inhibition (Venus reporter); Vaccinia virus Venus reporter expression, fluorescence; AID 720580; Potency, µM (series often up to 36.5 µM), most hits filed as inhibitors; 330,000 compounds, 0.46% hits; calls by dose curve; tested in A549 cells; further: nearly all actives have a fitted effect of over 30% in size
VACV mCherry inh – vaccinia inhibition (mCherry reporter); Vaccinia virus mCherry reporter infection, fluorescence; Potency, µM (titrated, usually from 36.5 µM), usual class: inhibitors; 310,000 compounds, 0.63% hits; AID 720579; calls by dose curve; tested in A549 cells; further: nearly all actives have a fitted effect of over 35% in size
HCMV inh – human cytomegalovirus inhibition; HFF cells, HCMV-luciferase reporter, 72 h; stronger effect = lower value; activity change, negative = inhibition, % at 57.5 µM; 410,000 compounds, 4.5% hits; in the data active means activity change below about -60%; inconclusive means no clear call, values can overlap the other calls; inactive means above about -39%
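Steps: HFFs plated, 16 h 37C; compounds added; HCMV-luciferase added to MOI 1 PFU/cell; 72 h 37C; OneGlo reagent, 5 min room temperature; luminescence read, normalized to controls.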
FMDV inh – foot and mouth disease virus antiviral activity. FMDV antiviral cell-based qHTS. Potency, µM (doses to about 57.9 µM), actives largely listed as inhibitors. 410,000 compounds, 1.2% hits; calls by dose curve; tested in HEK293T cells; further: read-out not given here; nearly all actives have a fitted effect of over 45% in size
Numbers stand for hits; – = inactive; ? = inconclusive; · = no result shown; ! = not active in a repeat; [ ] = another dose, or the depositor's remark.

SMILES	HCV inh	Vaccinia Venus	VACV mCherry inh	HCMV inh	FMDV inh
O=C(N/N=C/c1ccc(Cl)cc1)c1n[nH]c2c1CCCC2	–	?	–[7.34 µM]	-90.6	–
CCCCN1CC(COc2ccc(OC)cc2)OCCS1(=O)=O (stereo unspecified)	·	·	·	–	·
CC(C)c1ccc(C2N=C(N)Nc3nc4ccccc4n32)cc1 (stereo unspecified)	·	–	–	–	–
c1ccc(-c2ccccc2OCCN2CCCC2)cc1	–	–	–	–	–
COC(=O)c1ccc(CN2CCC3(CCC(CNC(=O)c4ccccc4)O3)CC2)cc1 (stereo unspecified)	·	–	–	·	–
O=C(NCc1ccc(F)cc1)c1ccc(S(=O)(=O)N2CCCCC2)cc1	–	·	·	–	–
Cc1ccc(NC(=O)CSc2ccc(-c3ccccn3)nn2)cc1	?	?	?	–	–
O=C(NCC1CCCO1)c1sc2ccccc2c1Cl (stereo unspecified)	–	–	–	–	–
Cc1ccc(/C=C/C(=O)NCc2ccc3c(c2)OCO3)o1	–	–	–	-62	–
O=C(N/N=C/c1cc2c(cc1[N+](=O)[O-])OCO2)c1ccc2c(c1)OCO2	–	–	–	–	–
COc1ccc(N2CCN(C(CNS(=O)(=O)c3c(C)cc(C)cc3C)c3ccco3)CC2)cc1 (stereo unspecified)	·	–	–	?	–
O=C(Nc1cccc(Br)c1)c1ccc(CN2CCc3ccccc3C2)cc1	2.2µM	·	·	–	?
Nc1cc2ccccc2cc1NS(=O)(=O)N1CCCCC1	·	·	·	–	·
O=C(CCN1C(=O)/C(=C\c2ccc(F)cc2)SC1=S)Nc1ccc(O)cc1	–	–	–	–	–
Cc1noc(C)c1COC(=O)c1cccc(S(=O)(=O)N2CCCCCC2)c1	2.2µM	?	?	–	?
O=C(/C=C/c1ccc2ccccc2n1)N1CCN(S(=O)(=O)c2ccccc2F)CC1	?	·	·	-96.8	?
CCC(=O)N1CCc2cc(S(=O)(=O)CCC(=O)N3CCN(c4ccc(Cl)cc4)CC3)ccc21	10µM	–[7.34 µM]	–[7.34 µM]	-77!	?
CCCCOc1ccc(C(=O)NCCc2csc3nc(-c4ccccc4F)nn23)cc1	·	–	–	–	–
Cc1cc(C)c(NC(=O)Cn2c(=O)n(Cc3ccc(C(=O)NCc4ccco4)cc3)c(=O)c3sccc32)c(C)c1	·	–[7.34 µM]	–[7.34 µM]	-75.6	–
O=C(N/N=C/c1cccc([N+](=O)[O-])c1)c1cc(-c2ccccc2)nc2ccccc12	–	·	·	–	?
CCCCNC(=O)COC(=O)c1c2c(nc3ccccc13)/C(=C\c1cccs1)CC2	2.8µM	?	–	–	–
O=C(NNc1ccccc1)c1sc2ccccc2c1Cl	·	–	–	·	·
CC(C)(C)c1nc(N2CCN(C(=O)c3ccco3)CC2)c2nnn(Cc3ccccc3)c2n1	?	·	·	?	28µM
COc1ccc(-c2nc(CS(=O)(=O)CC(=O)Nc3ccc(Cl)cc3)c(C)o2)cc1	10µM	–	–	–	–
Cc1cccc(OCC(=O)N/N=C\c2cc3c(cc2[N+](=O)[O-])OCO3)c1C	11µM	–	–	–	–
SMILES	HCV inh	Vaccinia Venus	VACV mCherry inh	HCMV inh	FMDV inh
CCOC(=O)c1c(C)[nH]c(CCC(=O)Nc2c(C)cccc2CC)c1C	·	–	–	–	–
O=c1c2ccccc2nc(/C=C/c2cc(Br)ccc2O)n1CCO	14µM	·	·	-98	?
Nc1nonc1C(=O)N/N=C/c1ccc(Br)o1	–	–	–	–	–
O=C(Nc1ccc(-c2ccccc2)cc1)c1ccco1	–	–	–	-64	–
Cc1ccc(-n2nc(C(=O)N(C)Cc3ccccc3)c3c4ccccc4n(C)c3c2=O)cc1	·	–	–	–	–
Cc1ccccc1CSCCNC(=S)Nc1ccccc1	?	–	–	-83	–
CCOC(=O)c1c(NC(=O)C(C)Sc2cn(CCNC(=O)c3ccc(OC)c(OC)c3)c3ccccc23)sc2c1CCC2 (stereo unspecified)	·	–	?	-108.2	–
COc1cc(/C=C/C(=O)OC2CC3CCC2(C)C3(C)C)ccc1O (stereo unspecified)	?	–	–	-102.6	–
COc1ccc2c(c1)[C@@H]1[C@H](CO2)[C@H](c2ccccc2)[C@]2(C)C(=O)Nc3ccc(C)cc3C(=O)N12	–	–	–	·	–
COCCNC(=O)C(OC(=O)c1cc2oc(C)cc2n1C)C(C)C (stereo unspecified)	–	–	–	–	–
COc1cccc(CN2C(=O)CN(C3CCCCC3)C(=O)C2c2ccc(OC(C)C)c(OC)c2)c1 (stereo unspecified)	·	–	–	–	–
COc1ccc(CN(C)CC(=O)Nc2ccc(N3CCOCC3)cc2)cc1OC	–	–	–	–	–
